The results in this text go back to PubChem BioAssay (NCATS).

Records with an inconclusive call do not appear. The source made the active and inactive calls. Unless noted, the call rests on the fitted dose curve; in most records, active means well fitted curve in the direction sought with a large enough effect; inconclusive means small, poorly fitted or top-dose-only effect, or another doubt; inactive means no such curve, though single readings can be large; an effect the other way counts as inactive or inconclusive. Residues, ends and D or L forms follow the SMILES beside them. *: point of attachment. Cbz = O=C(OCc1ccccc1)*

In test [1] the target is Glutathione peroxidase 1 (Homo sapiens) (UniProt P07203). Put plainly: Primary qHTS Assay for Inhibitors of Recombinant Selenoprotein Glutathione Peroxidase 1 (GPX1) (AID 1845191). Further: nearly all actives have a fitted effect of over 65% in size. Further: potency means the concentration at half of the fitted maximal effect. Summed up:
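GR-coupled readout: NADPH consumption tracked by fluorescence, ex 340/em 450 nm, at t=0 and after 15 min at RT. Final mix 10 nM GPX1, 1 mM GSH, 0.5 mM CHP, 0.5 mM NADPH, 100 nM GR, 0.01% BSA, following 30 min enzyme–compound preincubation.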
(qHTS replaces the single test concentration by a dilution series.)

In test [2] the target is Phospholipid hydroperoxide glutathione peroxidase GPX4 (Homo sapiens) (UniProt P36969). Put plainly: Primary qHTS Assay for Inhibitors of Recombinant Selenoprotein Glutathione Peroxidase 4 (GPX4) (AID 1845192). Further: nearly all actives have a fitted effect of over 65% in size. The procedure, abridged:
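Steps: GPX4 plus compound, 30 min RT; add GR/GSH/NADPH master mix; start with cumene hydroperoxide; read 340/450 nm fluorescence at 0 and 15 min. Finals were 200 nM GPX4, 1 mM GSH, 0.5 mM CHP, 0.5 mM NADPH, 100 nM GR.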

Test [3] deals with Luciferin 4-monooxygenase (Photinus pyralis) (UniProt P08659). Briefly: Primary firefly luciferase (FLuc) qHTS assay for identification of artifact compounds. (AID 1845220). Further: nearly all actives have a fitted effect of over 60% in size. Summed up:
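Enzymatic FLuc inhibition assay: compounds pre-exposed to luciferin/ATP (10 uM each) for 15 min, then purified P. pyralis enzyme at 10 nM added. Read-out: luminescence at 5 min.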

The nature of test [4]: Primary fluorescence-based thiol-reactive (MSTI) qHTS assay for identification of artifact compounds. (AID 1845221).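 Further: series mostly up to about 54 µM; thiol-reactive compounds lower the probe fluorescence signal; nearly all actives have a fitted effect of over 65% in size.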 Summed up:
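One-hour, room-temperature, dark incubation of compound with 4 uM MSTI in PBS (pH 7.4, 2% DMSO) precedes a fluorescence read at 525 nm excitation, 598 nm emission; Hill-equation fitting yields concentration-response values.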

Test [5] relates to Nanoluciferase (engineered Oplophorus gracilirostris luciferase). Briefly: Primary Nanoluciferase (NLuc) qHTS assay for identification of artifact compounds. (AID 1845222).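 Further: NLuc secreted into diluted conditioned medium of S16 cells; series mostly up to about 54 µM; 0% = DMSO and -100% = no enzyme.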 The procedure, abridged: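 S16 cell supernatant NLuc, 1:55; cpds qHTS; 15 min RT dark; Nano-Glo substrate 1:100, 5 min; luminescence; Hill fit of % inhibition.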
Test [6] can be described thus: Primary redox qHTS assay for identification of artifact compounds. (AID 1845223). Summed up: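 Redox-cycling detection via DTT (250 uM final) oxidation coupled to Amplex Red (25 uM)/HRP (250 mU/mL) in HBSS. 15 min preincubation plus 30 min after DTT, room temperature. Ex/Em 525/598 nm; 4-parameter Hill fit against DMSO and 10 uM DA3003.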
Test [7] is described as follows: Quantitative High-Throughput drug screen in 47 multiple myeloma cell lines against the NCATS MIPE library collection: FR4_PLB cell viability assay (AID 1918924; further: nearly all actives have a fitted effect of over 35% in size; further: potency means the concentration at half of the fitted maximal effect). Summed up: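 Steps: seed 500 cells per well; pin-transfer MIPE 4.0 library; incubate 48 h at 37C, 5% CO2, humidified; add CellTiter-Glo, 5 min room temperature; read luminescence.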
Test [8] in a line: Quantitative High-Throughput drug screen in 47 multiple myeloma cell lines against the NCATS MIPE library collection: Delta47_JCRB cell viability assay (AID 1918925; further: nearly all actives have a fitted effect of over 45% in size; further: potency means the concentration at half of the fitted maximal effect). The procedure, abridged:
(§1)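 qHTS of the MIPE 4.0 collection: 500 myeloma cells/well, 48 h drug exposure at 37C in 5% CO2, then CellTiter-Glo for 5 min at room temperature before luminescence reading.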

Test [9] is described as follows: Quantitative High-Throughput drug screen in 47 multiple myeloma cell lines against the NCATS MIPE library collection: EJM_DSMZ cell viability assay (AID 1918926; further: nearly all actives have a fitted effect of over 30% in size; further: potency means the concentration at half of the fitted maximal effect). Summed up: as §1
The nature of test [10]: Quantitative High-Throughput drug screen in 47 multiple myeloma cell lines against the NCATS MIPE library collection: AMO1_DSMZ cell viability assay (AID 1918927; further: nearly all actives have a fitted effect of over 30% in size; further: potency means the concentration at half of the fitted maximal effect). The procedure, abridged: as §1
Test [11] in a line: Quantitative High-Throughput drug screen in 47 multiple myeloma cell lines against the NCATS MIPE library collection: ARP1_JJKsccF8 cell viability assay (AID 1918928; further: nearly all actives have a fitted effect of over 40% in size; further: potency means the concentration at half of the fitted maximal effect). The procedure, abridged: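 Viability screen: myeloma cells (500/well) incubated 48 h at 37 °C, humidified 5% CO2, with pinned library compounds; CellTiter-Glo added, luminescence read; DMSO wells set 100%, medium-only wells 0%.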

Test [12] has as its target Phenylethanolamine N-methyltransferase (Homo sapiens) (UniProt P11086). Put plainly: Confirmatory Screen for Target Class Profiling of Small Molecule Inhibitors of Methyltransferases (AID 1745852). The following applies: MTase-Glo luminescence, SAH detection, recombinant enzyme; measured here: PNMT max response; stronger effect = lower value.
A short description of test [13]: NCATS anti-infectives library activity on HEK293 viability as a counter-qHTS vs the C. elegans viability qHTS (AID 1745854). Further: on the % scale 0 is the no-effect control and ±100 the full control effect. Summed up: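 CellTiter-Glo luminescence, read on a CCD imager, scored viability of HEK293 cells after 24 hr compound exposure at 37C. Library tested in several concentrations, 1:5 steps, up to 41.7 uM; digitonin served as control.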
A short description of test [14]: Quantitative High-Throughput drug screen in 47 multiple myeloma cell lines against the NCATS MIPE library collection: ARD_JJKsccE7 cell viability assay (AID 1918929; further: potency means the concentration at half of the fitted maximal effect;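 on viability: 100% = DMSO-only wells and 0% = media-only wells without cells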). Summed up: as §1
The nature of test [15]: Viability counterscreen for antagonist of constitutive androstane receptor (CAR) against the NCATS DSHEA and TCM libraries (AID 1794837).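 Further: compound exposure lasted 24 h before viability reading; 0% is about no effect.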 Summed up:
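Counterscreen performed in a 1536-well qHTS format using HepG2-CYP2B6-hCAR cells; samples titrated in the presence of 48 uM CITCO, with viability measured fluorometrically (405/540 nm) after 24 h.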
In general terms: A counterscreen serves to expose hits that act by an unwanted route or on another target.

Test [16] has as its target Nuclear receptor subfamily 1 group I member 3 (Homo sapiens) (UniProt Q14994). Briefly: Primary qHTS for agonist of constitutive androstane receptor (CAR) against the NCATS DSHEA and TCM libraries (AID 1794839).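 Further: HepG2 cells expressing human CAR with a CYP2B6 reporter plus PK11195 antagonist; luciferase reporter luminescence read with ONE-Glo; 0% is about no effect.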 Summed up: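 Concentration–response screen in HepG2-CYP2B6-hCAR cells under 0.75 µM PK11195; 24 h exposure; luminescent reporter signal with multiplexed fluorescent viability.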

The nature of test [17]: HepG2 viability counterscreen (readout 2: ATP content) against the NCATS DSHEA and TCM libraries (AID 1794840).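 Further: HepG2 cells exposed to substances for about 24 h; 0% is about no effect.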 Summed up: (§2)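 After HepG2 cells attach for ~4 h, substances are added and incubated ~24 h at 37C, 5% CO2. GF-AFC fluorescence then CellTiter-Glo luminescence give protease and ATP readouts.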
A short description of test [18]: HepG2 viability counterscreen (readout 1: protease activity) against the NCATS DSHEA and TCM libraries (AID 1794841).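 Further: cells exposed to compounds for about 24 h before the protease read; 0% is about no effect.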 Summed up: as §2
A short description of test [19]: NCATS anti-infectives library activity on the primary C. elegans qHTS viability assay (AID 1745855; calls by dose curve). Summed up: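 Titration-based screen in worms: eggs hatched overnight in M9, L1 larvae fed TOP10 capsules in S medium with compound, incubated 21 °C for 7 days; fluorescent objects gated by size and intensity at days 0, 3 and 7.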

Sequence of Phospholipid hydroperoxide glutathione peroxidase GPX4 (Homo sapiens) (P36969 whole entry, looked up): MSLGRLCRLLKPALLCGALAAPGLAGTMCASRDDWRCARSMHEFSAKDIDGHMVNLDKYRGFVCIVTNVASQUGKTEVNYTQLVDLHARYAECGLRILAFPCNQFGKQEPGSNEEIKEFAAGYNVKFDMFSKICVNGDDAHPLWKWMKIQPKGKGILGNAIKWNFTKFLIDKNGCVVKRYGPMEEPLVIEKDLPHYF
Sequence of Glutathione peroxidase 1 (Homo sapiens) (P07203 whole entry, looked up): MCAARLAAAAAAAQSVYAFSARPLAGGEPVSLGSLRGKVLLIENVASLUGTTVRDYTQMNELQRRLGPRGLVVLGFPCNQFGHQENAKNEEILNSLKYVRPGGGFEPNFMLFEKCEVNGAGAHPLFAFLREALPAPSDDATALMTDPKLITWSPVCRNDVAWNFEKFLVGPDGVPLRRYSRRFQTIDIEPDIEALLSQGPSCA
Sequence of Phenylethanolamine N-methyltransferase (Homo sapiens) (P11086 whole entry, looked up): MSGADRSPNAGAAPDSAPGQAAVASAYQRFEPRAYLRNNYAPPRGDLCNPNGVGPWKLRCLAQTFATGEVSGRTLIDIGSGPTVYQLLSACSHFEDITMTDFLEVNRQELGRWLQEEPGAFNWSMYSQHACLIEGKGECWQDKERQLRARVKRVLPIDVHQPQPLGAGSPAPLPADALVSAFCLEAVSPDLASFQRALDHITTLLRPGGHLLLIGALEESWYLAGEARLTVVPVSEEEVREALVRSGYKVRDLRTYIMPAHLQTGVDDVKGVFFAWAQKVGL
Sequence of Nuclear receptor subfamily 1 group I member 3 (Homo sapiens) (Q14994 whole entry, looked up): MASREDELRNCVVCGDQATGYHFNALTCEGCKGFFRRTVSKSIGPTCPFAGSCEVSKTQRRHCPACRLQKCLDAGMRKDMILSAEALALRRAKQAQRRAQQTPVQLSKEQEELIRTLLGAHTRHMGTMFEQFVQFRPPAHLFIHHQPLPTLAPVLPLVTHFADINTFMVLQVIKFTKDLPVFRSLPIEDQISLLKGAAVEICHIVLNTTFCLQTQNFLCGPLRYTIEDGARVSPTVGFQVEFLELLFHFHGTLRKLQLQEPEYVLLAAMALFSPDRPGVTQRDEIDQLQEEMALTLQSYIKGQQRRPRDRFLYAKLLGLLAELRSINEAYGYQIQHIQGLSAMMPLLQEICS

As to `FC(F)c1nc2ccccc2n1-c1nc(N2CCOCC2)nc(N2CCOCC2)n1`, the Potency result in test [1], in [2], in test [3], in test [4] and in [6] was “inactive” in each case. The outcome in test [5] was “inactive”. Further, the Potency in test [7] is 743 nM (active); in [8], 66.2 nM (active); in [9], 743 nM (active); in [10], 209 nM (active); in test [11], 166 nM (active).
In the case of `CN1CCc2c(c3ccccc3n2Cc2ccc(C(=O)NO)cc2)C1`, the activity in [12] is -22.2%. Moreover, the Potency result in [1], in test [2], in test [3] and in test [6] was “inactive” in each case. Also, the outcome in [5] is “inactive”. The Potency in test [7], in test [8], in [9] and in test [11] was 18700 nM (active) each time.
Regarding `CCC(C(=O)O)C1CCC(C)C(C(C)C(O)C(C)C(=O)C(CC)C2OC3(C=CC(O)[C@@]4(CC[C@](C)(C5CC[C@@](O)(CC)C(C)O5)O4)O3)C(C)CC2C)O1` (stereo partly specified), the activity change, negative = cytotoxicity in [13] was -17.2% [at 0.334 µM] (inactive). Besides, the Potency result in [2] is “inactive”. In addition, the Potency in test [7] was 16600 nM (active); in [8] it was 4690 nM (active); in [9], 5900 nM (active); in test [10] it was 132 nM (active); in test [11] it was 1870 nM (active); in test [14] it was 209 nM (active).
Consider `C=C(C)[C@@H]1CC[C@]2(C(=O)O)CC[C@]3(C)[C@H](CC[C@@H]4[C@@]5(C)CC[C@H](O)C(C)(C)[C@@H]5CC[C@]43C)[C@@H]12`, for which the Potency entry in test [13], in test [2], in [7], in test [8], in test [9] and in test [10] was “inactive” each time. In addition, the Potency entry in test [11] and in [14] was “inactive” in each case. The outcome in [15], in [16], in test [17] and in test [18] was “inactive” each time.
For the compound `CC(C)C[C@@H](C=O)NC(=O)[C@H](CC(C)C)NC(=O)[C@H](CC(C)C)NC(=O)OCc1ccccc1` (Cbz-Leu-Leu-Leu-aldehyde), the Potency entry in test [19] and in test [2] was “inactive” each time. The Potency in test [7] was 590 nM (active); in [8] it was 105 nM (active); in test [9], 833 nM (active); in [10], 105 nM (active); in test [11], 332 nM (active); in [14], 105 nM (active).
Regarding `Cc1cc(O)c2c(c1)C(=O)c1cccc(O)c1C2=O`, the Potency result in test [13], in [19], in test [2], in test [7], in test [8] and in test [9] was “inactive” in each case. The Potency entry in test [10] and in test [14] was “inactive” in each case. Further, the Potency in test [1] was 8170 nM (active).
On to `O=C1NCCc2[nH]c(-c3ccncc3)cc21`, for which the Potency entry in test [1] and in test [2] was “inactive” throughout. For the same compound, the Potency in test [7] is 1870 nM (active); in test [8], 2960 nM (active); in test [9], 1870 nM (active); in [10], 1660 nM (active); in test [11], 5900 nM (active); in [14] it was 4180 nM (active).
Consider `OCCNC1CCCc2c1[nH]c1ccc(-c3ccccc3)cc21` (stereo unspecified), for which the Potency entry in test [1], in [2], in [3], in test [4] and in test [6] was “inactive” each time. For the same compound, the outcome in test [5] was “inactive”. The Potency in test [7] was 18700 nM (active); in test [8], 10500 nM (active); in test [10], 16600 nM (active); in test [14], 26400 nM (active).
